The test system of one assay is T1, LZK.
T1 construct: gene MAP3K13

In another assay the test system is T2, MEK4.
T2 construct: gene MAP2K4

For the next assay, the system named is T3, MEK2.
T3 construct: gene MAP2K2
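Note: kd values determined as follow-up on hits from a single-replicate KINOMEscan panel screen.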

With `COc1cccc(NC(=O)Nc2ccc(C)c(-c3ccc(C(=O)Nc4ccncc4)cc3)c2)c1` [GSK1398474], the Kd is 4.4 µM with LYN, more than 10 µM with MAK and more than 10 µM with MARK1.
As to `CC(=O)c1c(C)c2cnc(Nc3ccc(N4CCNCC4)cn3)nc2n(C2CCCC2)c1=O`, the Kd with LZK was more than 10 µM.
`O=C(Nc1n[nH]c2nc(-c3cccs3)c(Br)cc12)C1CC1` [SB-735297] registered a Kd with MEK4 of more than 10 µM.
In the assay with MARK1, `O=c1cc(N2CCOCC2)nc2n(Cc3ccccc3F)ccn12` [GSK2297428] came in with a dissociation constant (Kd) of more than 10 µM.
For the compound `Cc1ccccc1Cn1ccn2c(=O)cc(N3CCOCC3)nc12` [GSK2269905], the Kd with MARK1 and with MARK4 was more than 10 µM in each case.
For `Cc1ccc(NC(=O)c2ccc(Cl)cc2)cc1-c1ccc(C(=O)Nc2ccncc2)cc1` [GSK1398467], the Kd in the assay with MARK2 was more than 10 µM.
Regarding `CCc1ccc(-c2ccc3c(c2)-c2n[nH]cc2S(=O)(=O)N3C)cc1`, in the assay with MEK2, the Kd is more than 10 µM.
With `COc1ccc(-c2coc3ccc(-c4nnc(C)o4)cc23)cc1`, the dissociation constant (Kd) in the assay with MARK1 and in the assay with MARK4 was more than 10 µM throughout.
As for `COc1cccc(C2=C(Nc3cc(Cl)c(O)c(Cl)c3)C(=O)NC2=O)c1` [SB-390767], the equilibrium dissociation constant (Kd) in the assay with LTK is more than 10 µM.
Regarding `CNCc1ccc2nc(NC(=O)c3ccc(C(C)(C)C)cc3)cn2c1`, in the assay with MAP3K15, binding was characterised by a dissociation constant (Kd) of 3.8 µM.
In the assay on MARK1, `c1ccc(-c2ccnc3[nH]ccc23)cc1` [SB-693578] came in with a Kd of more than 10 µM.
In turn, `COc1ccc(Nc2nccc(N3CCC(NC(=O)c4cc5ccccc5s4)C3)n2)cc1` (stereo not shown) [GSK1379738] registered a Kd in the assay with MAK of more than 10 µM.

One may read the Kd as the free concentration of one partner at which half of the binding sites on the other are occupied at equilibrium, for simple one-to-one binding. Low readings indicate a tighter complex, high ones a looser complex.
